Source: PubChem
This is a sample that favours compounds with a hit; in the whole collection about 3% have one here.
TRb-SRC2 inh = TRbeta-SRC2 interaction inhibition | Potency, µM (series often up to 106 µM), for inactives: at the top dose activity change, negative = inhibition, actives largely listed as inhibitors | AID 1469 | P10828 | 0.065% of 280,000 active | TRbeta-SRC2 peptide binding, fluorescence polarization; receptor liganded with 1 µM T3;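 also: plate controls were bound peptide for no effect and peptide without receptor for full effect; nearly all actives have a fitted effect of over 50% in size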
Target sequence (P10828 whole entry, looked up): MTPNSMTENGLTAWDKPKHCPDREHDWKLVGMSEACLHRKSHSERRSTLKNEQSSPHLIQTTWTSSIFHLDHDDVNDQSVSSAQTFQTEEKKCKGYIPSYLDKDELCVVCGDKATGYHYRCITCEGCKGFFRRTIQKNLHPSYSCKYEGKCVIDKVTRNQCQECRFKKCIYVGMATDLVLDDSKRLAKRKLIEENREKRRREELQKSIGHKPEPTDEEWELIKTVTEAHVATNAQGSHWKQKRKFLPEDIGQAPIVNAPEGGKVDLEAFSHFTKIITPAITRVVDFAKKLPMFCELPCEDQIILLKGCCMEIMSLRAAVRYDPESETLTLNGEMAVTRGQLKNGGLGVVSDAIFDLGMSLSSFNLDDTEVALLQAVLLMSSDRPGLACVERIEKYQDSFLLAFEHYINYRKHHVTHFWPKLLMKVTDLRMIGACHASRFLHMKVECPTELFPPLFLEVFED
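Human TRb ligand-binding domain (0.6 uM) is mixed with 20 nM Texas Red SRC2 peptide and 1 uM T3; after compound addition and 5 hr at ambient temperature, polarization is measured and normalized to unbound and bound controls.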
Tau fluor cs = counter-screen for tau fibril formation inhibitors. tau K18 P301L Alexa594 fluorescence, heparin fibrillization. 0.93% of 280,000 active. AID 1463. Potency, µM (doses to about 57.7 µM), for inactives: at the highest dose activity change, negative = decrease; also: nearly all actives have a fitted effect of over 55% in size
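Human K18 P301L tau (15 uM unlabeled plus 0.24 uM Alexa 594-labeled, final) in 100 mM sodium acetate pH 7 was mixed with compound and 20 uM heparin and incubated 6 hr at 37 C.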
TexasRed fluor = alters Texas Red total fluorescence, flagging assay interference; TRb/SRC2 Texas Red total fluorescence interference; Potency, µM (series often up to 106 µM), for the others: at the top dose fluorescence change, negative = quenching; 0.29% of 280,000 active; AID 1479; active = well fitted curve in either direction with a large enough effect; inconclusive = small, poorly fitted or top-dose-only effect
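Flags fluorescent or light-absorbing compounds by total fluorescence, S + 2P, at 555 nm excitation and 632 nm emission. Mixture: 20 nM Texas Red SRC2 peptide, 0.6 uM human TRb LBD, 1 uM T3, 5% DMSO; compound exposure 5 h at ambient temperature.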
Tau FP inhib = inhibitors of human tau fibril formation; P10636; K18 P301L tau heparin fibrillization, Alexa594 FP, 6 h; Potency, µM (titrated, usually from 57.7 µM), without a hit: at the highest dose activity, negative = inhibition, usual class: inhibitors; 0.39% of 280,000 active; AID 1468; also: nearly all actives have a fitted effect of over 55% in size
Target sequence (P10636 561-689 P618L limits assumed): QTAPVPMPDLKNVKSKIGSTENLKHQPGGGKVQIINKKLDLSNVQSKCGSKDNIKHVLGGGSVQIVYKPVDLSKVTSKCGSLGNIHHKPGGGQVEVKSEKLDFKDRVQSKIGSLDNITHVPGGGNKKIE
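K18 P301L tau (15 uM unlabeled/0.24 uM Alexa 594-labeled, final) + compound + heparin 20 uM final; 100 mM NaOAc pH 7; 6 hr 37 C; ThT 30 uM final added, 1 hr RT; FP ex 555/em 632 nm.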
Tau ThT inhib = tau fibrillization inhibition (ThT binding). recombinant tau K18 P301L (four-repeat tau fragment), heparin-induced fibrillization, ThT fluorescence. Potency, µM (top dose mostly 57.4 µM), inactives show at the top dose activity, negative = inhibition, most hits filed as inhibitors. 2.1% of 270,000 active. AID 1460; also: nearly all actives have a fitted effect of over 55% in size
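K18 P301L tau (15 uM + 0.24 uM Alexa 594-tagged), heparin 20 uM, NaOAc pH 7, 6 h 37 C; ThT 30 uM, 1 h RT, ex 450/em 510 nm.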
* hit, by the source's call; u = inconclusive; x = not tested or not shown; [ ] = another dose, or the depositor's remark. Unless noted, calls follow the shape of the dose curve; as a rule, active = well fitted curve in the direction sought with a large enough effect; inconclusive = small, poorly fitted or top-dose-only effect, or another doubt; inactive = no such curve, though single readings can be large; an effect the other way counts as inactive or inconclusive. Unless noted, % is scaled to controls: 0 for no effect and ±100 for the full control effect; potency is read from the fitted curve at half-maximal effect.

SMILES	TRb-SRC2 inh	Tau fluor cs	TexasRed fluor	Tau FP inhib	Tau ThT inhib
O=C1CCCC2=C1C(c1ccc(Cl)cc1)C1C(=O)c3ccccc3C1=N2 (configuration not stated)	2%	22µM*[quencher]	-3%	14%	16µM*
O=C(COc1ccccc1)Nc1ccccc1C(=O)OCc1cc(=O)n2nc(C3CC3)sc2n1	-7%	0%	-1%	4%	1%
CCN(C(=O)CN1CCN(c2ccc(O)cc2)CC1)c1c(N)n(Cc2ccccc2)c(=O)[nH]c1=O	-2%	-27%	-4%	u	28µM*
COC(=O)c1ccc(/C=C/c2ccc3cccc(OC)c3n2)cc1	-6%	-9%	-3%	-2%	u
N#CC1=C2SCN(c3ccccc3)CN2C(=O)CC1c1c(Cl)cccc1Cl (configuration not stated)	7%	-30%	-3%	25µM*	32µM*
O=C1c2cccc3cccc(c23)N1Cc1ccc(F)cc1	10%	1%	-1%	3%	1%
OCC(CO)(CBr)CBr	-2%[201 µM]	x	0%[201 µM]	x	x
O=C(O)c1ccc(N/N=C/c2ccc(OC(=O)c3cccc(Cl)c3)cc2)cc1	12%	u	-7%	u	13µM*
C=CCC1(c2ccccc2)Oc2ccc(C)cc2-c2nc3cc(Cl)c(Cl)cc3nc21 (configuration not stated)	0%[11.2 µM]	5%[11.6 µM]	-2%[11.2 µM]	-1%[11.6 µM]	5%[11.5 µM]
COc1cccc(-n2c(N)c(-c3nc4ccccc4[nH]3)sc2=S)c1	-4%	16µM*[quencher]	-4%	13%	7.9µM*
CC/C(=C/c1sc2ccc(C)cc2[n+]1CCCS(=O)(=O)[O-])SC	u	6%	45µM*[fluorescent]	2%	-8%
O=C(O)c1ccc(N/N=C/C2=Cc3ccccc3OC2)cc1	0%	13µM*[quencher]	-11%	3%	4µM*
Cc1cc(C(=O)Nc2ccc(N3CCCC3)c(Cl)c2)ccc1[N+](=O)[O-]	-7%	u	-4%	5%	5µM*
CCCCNS(=O)(=O)c1ccc2nc(SCC(=O)Nc3ccccc3Cl)[nH]c2c1	-4%	u	-3%	25µM*	2%
CCCCCC1=C2CNC(C)(C(=O)OC)C=C2C(C)C1=O (configuration not stated)	3%	-18%	-5%	1%	-17%
O=C1/C(=C/c2ccc([N+](=O)[O-])cc2)C=C(c2ccccc2)N1c1ccccc1	0%	-11%	-2%	-2%	-11%
Cc1cc(=O)n2[nH]c(=O)c(N=Nc3ccccc3)c2[nH]1	-3%	-13%	-14%	7%	14µM*
CC(C)n1c(O)c(/C=C2\C=Nc3ccccc32)sc1=Nc1ccccc1	-8%	u	2%	-6%	-6%
Cc1cc(/C=C2/C(=O)NN(c3ccccc3)C2=O)c(C)n1-c1ccc(O)cc1	4%	-22%	-2%	11%	13µM*
Cc1cc2c(cc1NS(=O)(=O)c1ccc(Br)cc1)n(C)c(=O)c(=O)n2C	-21%	-3%	2239µM*[quencher]	-3%	-7%
COc1ccc(-c2oc(NC(=O)c3ccc(C)cc3)c(C#N)c2-c2ccc(OC)cc2)cc1	6%	u	-2%	10%	-10%
COC(=O)c1c(NC(=O)Cc2coc3cc(C)ccc23)sc2c1CCC2	20%[53 µM]	u	3.5µM*[quencher]	-3%	u
Cc1ccc(-n2[nH]c(C)c(/C=N/Nc3ccc([N+](=O)[O-])cc3[N+](=O)[O-])c2=O)cc1	2%	3.2µM*[quencher]	-25%	10µM*	1.6µM*
COC(=O)c1c(C)sc(-c2c(-c3ccc4c(c3)OCCO4)[nH]c3[nH]c(=O)[nH]c(=O)c23)c1O	6%	20µM*[quencher]	u	u	u
CN1CCN(C2=C(Cl)C(=O)N(c3ccc(Cl)c(Cl)c3)C2=O)CC1	-3%	-28%	1%	u	14µM*
SMILES	TRb-SRC2 inh	Tau fluor cs	TexasRed fluor	Tau FP inhib	Tau ThT inhib
Oc1ccc(-c2csc(Nc3ncccn3)n2)cc1O	-1%	u	-4%	18%	11µM*
CC(C)C[C@H](NC(=O)c1[nH]cnc1C(=O)Nc1ccc(CNC(=O)OC(C)(C)C)cc1)C(=O)OC(C)(C)C	-1%	u	0%	u	4%
CCc1ccc2c(c1)/C(=N/N(C)C(=S)NC)C(=O)N2	0%	-24%	-7%	-5%	32µM*
O=C(Nc1ccc(N2CCCC2)c(Cl)c1)c1ccc([N+](=O)[O-])cc1	0%	u	0%	3%	u
Cc1ccc(C(=O)ONc2ccc(N=O)cc2)cc1	12%	-12%	-6%	-3%	-27%
COc1cc(-c2nc(Cc3c(F)cccc3Cl)no2)cc(OC)c1OC	1%	16µM*[quencher]	-15%	-14%	u
COc1ccc(/C=C/C(=O)Nc2ccc(N3CCOCC3)cc2)cc1	-1%	u	-1%	4%	4µM*
O=C(OC1CCCCC1)c1ccc2c(c1)C1C=CCC1C(C(=O)O)N2 (configuration not stated)	-6%	-21%	u	-2%	u
CC(C)C1Nc2c(O)cc(Cl)c([N+](=O)[O-])c2C2C=CCC21 (configuration not stated)	u	u	14%	2%	11µM*
COC(=O)C1=C(C(=O)OC)[C@@H]2Nc3ccccc3[C@@]23C[C@@H](C(=O)OC)N(S(=O)(=O)c2ccc(C#N)cc2)C3=N1	5%[11.2 µM]	-6%[11.6 µM]	-5%[11.2 µM]	0%[11.6 µM]	-2%[11.5 µM]
Cc1cc(NC(=O)c2ccccc2F)ccc1-c1nc2ccccc2s1	2%	-7%	-3%	-9%	u
Cn1nnnc1SCCNCc1cc(Br)ccc1OCc1ccccc1Cl	-1%	-25%	1%	2%	-21%
O=C(CSc1nccn1C1CCCC1)Nc1ccccc1	4%	17%	3%	6%	18%
S=c1[nH]c2ccc3ccccc3c2[nH]1	-1%	0%	0%	1%	-3%
COc1ccc(-c2c(C)nn3c(-c4ccccc4)cc(-c4ccccc4)nc23)cc1OC	-26%[53 µM]	u	-81%[53 µM]	16%	-20%
Cc1ncc(/C=C2\C(=O)Nc3ccccc32)[nH]1	3%	-12%	-6%	1%	16µM*
Cc1ccc2onc(CC(=O)Nc3cc(F)ccc3F)c2c1	3%	0%	4%	-1%	-6%
O=C(COc1ccc(Br)cc1Br)Nc1ccc(S(=O)(=O)Nc2ncccn2)cc1	-2%	2%	-4%	-13%	1%
Cc1ccc(Nc2cc(C)nc(NCc3ccccc3)n2)cc1	1%	u	-2%	5%	u
CCOC(=O)OCC1OC(C#Cc2ccc(C)cc2C)C=CC1OC(=O)OCC (configuration not stated)	7%[11.2 µM]	-13%[11.6 µM]	-1%[11.2 µM]	1%[11.6 µM]	-10%[11.5 µM]
Cc1ccc(NC(=O)c2ccc3c(c2)NC(=O)c2ccccc2S3)cc1	12%	-29%	-6%	u	11%
